The results in this text go back to PubChem BioAssay (EPA / NIEHS).

Molecules are shown by their SMILES. Calls of active or inactive are those of the source. How the source made its calls: active means hit-call score of the fitted dose curve at least 0.9, where 1 is the maximum; inactive means score below 0.9.

As usually defined, the AC50 is the concentration giving half of the maximal activity seen.

Sequence of E-selectin (Homo sapiens) (P16581 whole entry, looked up): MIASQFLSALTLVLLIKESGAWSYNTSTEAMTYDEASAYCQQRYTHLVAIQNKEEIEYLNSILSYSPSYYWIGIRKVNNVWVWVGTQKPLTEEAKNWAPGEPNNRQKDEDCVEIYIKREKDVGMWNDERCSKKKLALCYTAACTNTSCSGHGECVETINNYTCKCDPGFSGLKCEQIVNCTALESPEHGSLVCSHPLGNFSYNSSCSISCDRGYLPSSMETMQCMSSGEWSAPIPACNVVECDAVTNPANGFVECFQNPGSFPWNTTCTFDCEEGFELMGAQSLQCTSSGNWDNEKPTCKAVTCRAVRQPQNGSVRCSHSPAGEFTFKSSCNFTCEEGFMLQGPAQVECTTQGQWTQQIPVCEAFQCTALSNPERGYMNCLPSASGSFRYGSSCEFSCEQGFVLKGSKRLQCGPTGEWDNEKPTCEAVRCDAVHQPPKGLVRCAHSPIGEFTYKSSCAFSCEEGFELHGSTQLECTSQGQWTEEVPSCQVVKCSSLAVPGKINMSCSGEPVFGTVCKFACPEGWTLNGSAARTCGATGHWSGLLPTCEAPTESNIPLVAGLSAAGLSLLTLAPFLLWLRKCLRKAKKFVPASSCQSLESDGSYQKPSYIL

Read-out in the assay: E-selectin (Homo sapiens) (UniProt P16581)
Kind of assay: BSK_3C_Eselectin: BioMAP Diversity Plus: 3C Assay for Eselectin Biomarker Activity (AID 2283015). The settings on record: primary human endothelial cells (HUVEC); actives raise or lower the signal. How it is done: BSK_3C is a cell-based, multiplexed-readout assay that uses umbilical vein endothelium, a human vascular primary cell, with measurements taken at 24 hours after chemical dosing in a 96-well plate.BSK_3C_Eselectin is an assay component measured in the BSK_3C assay. It measures E-selectin antibody related to regulation of gene expression using ELISA technology.Data from the assay component BSK_3C_Eselectin was analyzed into 1 assay endpoint. This assay endpoint, BSK_3C_Eselectin, was analyzed with bidirectional fitting relative to DMSO as the negative control and baseline of activity. Using a type of binding reporter, gain or loss-of-signal activity can be used to understand changes in the signaling as they relate to the gene SELE. Furthermore, this assay endpoint can be referred to as a primary readout, because this assay has produced multiple assay endpoints where this one serves a signaling function. To generalize the intended target to other relatable targets, this assay endpoint is annotated to the cell adhesion molecules intended target family, where the subfamily is selectins.
The levels of cell surface (or secreted, indicated by the prefix "s") biomarker endpoints were measured by ELISA. Overt cytotoxicity to cells in confluent adherent cultures (all systems other than the BT system) was assessed by measuring total protein levels using sulforhodamine B (SRB) staining in parallel cultures at the time of biomarker measurements, indicated as SRB endpoints. For proliferation assays for adherent cell types, individual cell types are cultured at sub-confluence and relative cell numbers quantified by SRB staining at time points optimized for each system (48 h: 3C and CASM3C systems; 72 h: BT and HDF3CGF systems; 96 h: SAg system). SRB was performed by staining cells with 0.1% SRB after fixation with 10% TCA and reading wells at 560 nm.Viability and proliferation of PBMC (T cells) was quantified by Alamar Blue reduction for the SAg and BT systems. For PBMC viability (referred to as PBMC Cytotoxicity within the assay endpoint names), cells were plated (75,000/well in a 96-well plate) and then chemical samples added for 1 h before addition of activators, SEB and TSST-1 (20 ng/mL final concentration each). Cells were incubated for 90 h. Then, Alamar Blue (20 uL/well) (Invitrogen, Cat DAL1100) was added for 6 h, and the plates were read with a fluorescence microplate reader at 546/580 nm (excitation/emission). For PBMC proliferation, cells were plated and activated as above but incubated for only 16 h prior to addition of Alamar Blue. Plates were read after 6 h.
Take `CCCCC(CC)C(=O)OCCOCCOCCOC(=O)C(CC)CCCC` (stereo not given): the outcome was inactive. Still for that read-out and setting: with `OCCOCCOCCO` the entry was “inactive”. `NC(=O)N(O)[C@@H]1COc2cc(OCc3ccccc3)ccc21`: the result was inactive. On the same count and under the same terms, to `COS(C)(=O)=O` belongs “inactive”; to `OCc1ccccc1`, “inactive”. Same read-out and setting: to `O=C(NO)C1(NS(=O)(=O)c2ccc(Oc3ccc(F)cc3)cc2)CCOCC1` belongs “inactive”. Same read-out and setting: with `CCn1nc(C)c2c1C(=O)NCC(c1ccc(O)cc1)=N2` the entry was “inactive”.

In the case of `CCCCCCCCCCCCCCCCOS(=O)(=O)O`, the outcome was inactive. As for `CCCCCCCCCC`, the outcome was inactive.

For `CC(C)CCCCCCOC(=O)C1CCCCC1C(=O)OCCCCCCC(C)C` (stereo not given), the outcome was inactive. On the same count and under the same terms, to `NCC(F)(F)C(F)(F)C(F)(F)C(F)(F)F` belongs “inactive”; to `OC(O)(C(F)C(O)(O)C(F)(F)F)C(F)(F)F`, “inactive”. On the same count and under the same terms, to `CC(C)CC(C)O` (stereo not given) belongs “inactive”. The same measure, in the same setting: with `Cn1c(=O)c2[nH]cnc2n(C)c1=O` the entry was “inactive”; with `NC(=O)N1c2ccccc2C=Cc2ccccc21`, “inactive”; with `c1ccc2c(c1)-c1cccc3c1c-2cc1ccccc13`, “inactive”. For `CCCCCOC(C)=O`, the outcome was inactive. In the case of `CCCCCCCCCCCCCCO`, the AC50 was 36.7 µM (active).

Consider `COc1cc2c(c(OC)c1OC)-c1ccc(OC)c(=O)cc1[C@@H](NC(C)=O)CC2`, for which the outcome was inactive. On the same count and under the same terms, to `CC(C)C(=O)Nc1ccc([N+](=O)[O-])c(C(F)(F)F)c1` belongs “inactive”; to `NNC(=O)c1ccncc1`, “inactive”; to `Cc1ncc([C@@H](CCCCCCc2ccc3c(n2)NCCC3)CC(=O)O)cn1`, “inactive”. Same read-out and setting: to `S=P(N1CC1)(N1CC1)N1CC1` belongs “inactive”; to `FC(F)C(F)(F)COCC1CO1` (stereo not given), “inactive”. Consider `O=C1CN(N=Cc2ccc([N+](=O)[O-])o2)C(=O)N1`, for which the AC50 is 9.86 µM (active). Consider `Nc1ccn([C@@H]2O[C@H](CO)[C@@H](O)[C@@H]2O)c(=O)n1`, for which the outcome was inactive.

On to `O=C(O)c1ccc2c(c1)nc(C(=O)NC1CCN(C3CC3)CC1)n2Cc1cc(-c2ccc(Cl)s2)on1`, for which the outcome was inactive. Same read-out and setting: with `C[Si](C)(C)C(F)(F)C(F)(F)C(F)(F)F` the entry was “inactive”.

Consider `CCCCCCCCN(C)C`, for which the result was inactive.

Regarding `NC(N)=O`, the result was inactive. `C=CCc1cc(S(=O)(=O)c2ccc(O)c(CC=C)c2)ccc1O`: the AC50 is 20 µM (active). Same read-out and setting: with `OCc1c[nH]c2ccccc12` the figure was 24.6 µM (active). Turning to `CC(C)c1nnc2ccc(-c3ocnc3-c3cc(F)ccc3F)cn12`, the outcome was inactive. Still for that read-out and setting: with `O=C(O)c1cccc(C[C@@H]2COc3ccc(OCc4nc5cc(F)ccc5s4)cc3[C@@H]2O)c1` the entry was “inactive”; with `Cc1ccc(S(=O)(=O)NC(=O)NN2CCCCCC2)cc1`, “inactive”; with `O=C(O)[C@H](O)[C@@H](O)C(=O)O`, “inactive”. Consider `O=S(=O)(O)CCC(F)(F)C(F)(F)C(F)(F)C(F)(F)C(F)(F)C(F)(F)F`, for which the result was inactive. In the case of `CCCCN1C(=O)[C@@H]([C@H](O)C2CCCCC2)NC(=O)C12CCN(Cc1ccc(Oc3ccc(C(=O)O)cc3)cc1)CC2`, the result was inactive. Still for that read-out and setting: with `OC[C@H]1O[C@@](CO)(O[C@H]2O[C@H](CO)[C@@H](O)[C@H](O)[C@H]2O)[C@@H](O)[C@@H]1O` the entry was “inactive”; with `FC(F)=C(F)C(F)(F)C(F)(F)C(F)(F)C(F)(F)C(F)(F)C(F)(F)F`, “inactive”.
